Experimental data from PubChem BioAssay (Tox21).
Values joined by “and” are separate entries in the source; they are usually repeats but may differ in a detail not shown here. Equal values may be shown once. Inconclusive results are not listed. Some structures have more than one record in an assay (separate samples or runs), and their calls can disagree. Active and inactive are the calls of the source. Unless noted, calls come from the whole dose curve.

Tests used:
[1] = qHTS assay to identify small molecule antagonists of the sonic hedgehog signaling (Shh) pathway (AID 1259369); note: nearly all actives have a fitted effect of over 45% in size; note: potency is the fitted concentration of half-maximal effect
Method in brief: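 Antagonist mode: compound added to 3T3 Gli1-Luc cells followed by conditioned-medium stimulation, 24 h at 37 C, 5% CO2. Inhibition taken as loss of Gli1-driven luciferase luminescence.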

[2] = biological target: Estrogen receptor beta (Homo sapiens) (UniProt Q92731); assay: qHTS assay to identify small molecule agonists of the estrogen receptor beta (ER-beta) signaling pathway (AID 1259377; active = well fitted activation curve with a large enough effect in the signal ratio in the repeat runs, not every such curve was filed as active; the % refers to the signal ratio; note: potency is the fitted concentration of half-maximal effect)
Method in brief: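 Beta-lactamase reporter readout: fluorescence of LiveBLAzer B/G FRET substrate after 2 h at room temperature, following 16 h compound treatment of ER-beta-UAS-bla HEK293T cells at 37C in 2% charcoal-stripped FBS medium.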

[3] = biological target: Estrogen receptor beta (Homo sapiens) (UniProt Q92731); assay: qHTS assay to identify small molecule antagonists of the estrogen receptor beta (ER-beta) signaling pathway (AID 1259378; active = well fitted inhibition curve with a large enough effect in the signal ratio in the repeat runs, not every such curve was filed as active; the % refers to the signal ratio; note: potency is the fitted concentration of half-maximal effect)
Method in brief: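 Antagonist mode: compounds added to beta-lactamase reporter HEK293T ER-beta-UAS cells stimulated with E2 (1nM final), 16 hr at 37C. LiveBLAzer B/G FRET substrate, 2 hours room temperature, fluorescence read-out.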

[4] = qHTS assay to identify small molecule agonists of the androgen receptor (AR) signaling pathway in the presence of an antagonist - cell viability counter screen (AID 1259379; active = well fitted curve in the direction sought with a large enough effect in the repeat runs; an effect the other way counts as inactive or inconclusive; note: nearly all actives have a fitted effect of over 25% in size; note: potency is the fitted concentration of half-maximal effect)
Method in brief: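 Cytotoxicity counter-screen run in the same wells as the nilutamide-challenged (3.0 µM final) AR agonist assay in MDA-kb2 cells. Compounds tested at 15 concentrations for 16 h, 37 °C without CO2; CellTiter-Fluor fluorescence read.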

[5] = qHTS assay to identify small molecule agonists of the estrogen receptor beta (ER-beta) signaling pathway - cell viability counter screen (AID 1259380; active = well fitted curve in the direction sought with a large enough effect in the repeat runs; an effect the other way counts as inactive or inconclusive; note: nearly all actives have a fitted effect of over 30% in size; note: potency is the fitted concentration of half-maximal effect)
Method in brief: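 Cell viability counter screen: CellTiter-Glo luminescence (30 min, room temperature) measured in the same wells as the beta-lactamase readout, after 16 hr compound exposure at 37C of ER-beta-bla HEK293T cells in 2% charcoal-stripped FBS medium.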

[6] = qHTS assay to identify small molecule antagonists of the estrogen receptor beta (ER-beta) signaling pathway - cell viability counter screen (AID 1259382; active = well fitted curve in the direction sought with a large enough effect in the repeat runs; an effect the other way counts as inactive or inconclusive; note: nearly all actives have a fitted effect of over 55% in size; note: potency is the fitted concentration of half-maximal effect)
Method in brief: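 Cytotoxicity was measured in the same wells by CellTiter-Glo luminescence after 30 min at room temperature. Cells were ER-beta-bla HEK293T in charcoal-stripped serum, given compound together with 1 nM E2 and incubated 16 h at 37C.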

[7] = biological target: Estrogen receptor (Homo sapiens) (UniProt P03372); assay: qHTS assay to identify small molecule agonists of the estrogen receptor alpha (ER-alpha) signaling pathway in the presence of an antagonist (AID 1259383); note: nearly all actives have a fitted effect of over 15% in size; note: potency is the fitted concentration of half-maximal effect; for activation: top concentration of the series differs between compounds
Method in brief: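 Agonist-mode confirmation run in the presence of 10.0nM (final) ICI-182,780 antagonist. The reporter was ERE-driven luciferase in VM7Luc4E2 cells, grown in charcoal-stripped serum. Cells were exposed to 15-concentration compound series for 22hr, then ONE-Glo luminescence was read.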

[8] = biological target: Androgen receptor (Homo sapiens) (UniProt P10275); assay: qHTS assay to identify small molecule agonists of the androgen receptor (AR) signaling pathway in the presence of an antagonist (AID 1259381); note: nearly all actives have a fitted effect of over 15% in size; note: potency is the fitted concentration of half-maximal effect
Method in brief: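 Agonist-mode confirmation run against 3.0 uM final nilutamide: compounds titrated at 15 concentrations onto MDA-kb2 MMTV-luciferase reporter cells. Luminescence measured with ONE-Glo following 16 hr incubation, 37C, 0% CO2.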

[9] = qHTS assay to identify small molecule agonists or antagonists of the thyroid stimulating hormone receptor (TSHR) signaling pathway - wild type cell line counter screen (AID 1259384)
Method in brief: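 Counter screen in untransfected Hek293: compounds (15-point titration, triplicate) plus phosphodiesterase inhibitor Ro20-1724 added after 18 h plating; 30 min RT. Intracellular cAMP via competitive d2/cryptate immunoassay, 1 h incubation.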

[10] = biological target: Thyrotropin receptor (Homo sapiens) (UniProt P16473); assay: qHTS assay to identify small molecule antagonists of the thyroid stimulating hormone receptor (TSHR) signaling pathway (AID 1259385); note: nearly all actives have a fitted effect of over 20% in size; note: potency is the fitted concentration of half-maximal effect
Method in brief: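 Antagonist mode: compound-treated TSHR-expressing HEK293 cells were stimulated with 1.5 ng/mL TSH (final) in presence of Ro20-1724 for 30 min at RT. HTRF cAMP detection after 1 h; each compound tested at 15 concentrations, triplicate.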

Measured: Potency

Estrogen receptor beta (Homo sapiens), sequence (Q92731 whole entry, looked up): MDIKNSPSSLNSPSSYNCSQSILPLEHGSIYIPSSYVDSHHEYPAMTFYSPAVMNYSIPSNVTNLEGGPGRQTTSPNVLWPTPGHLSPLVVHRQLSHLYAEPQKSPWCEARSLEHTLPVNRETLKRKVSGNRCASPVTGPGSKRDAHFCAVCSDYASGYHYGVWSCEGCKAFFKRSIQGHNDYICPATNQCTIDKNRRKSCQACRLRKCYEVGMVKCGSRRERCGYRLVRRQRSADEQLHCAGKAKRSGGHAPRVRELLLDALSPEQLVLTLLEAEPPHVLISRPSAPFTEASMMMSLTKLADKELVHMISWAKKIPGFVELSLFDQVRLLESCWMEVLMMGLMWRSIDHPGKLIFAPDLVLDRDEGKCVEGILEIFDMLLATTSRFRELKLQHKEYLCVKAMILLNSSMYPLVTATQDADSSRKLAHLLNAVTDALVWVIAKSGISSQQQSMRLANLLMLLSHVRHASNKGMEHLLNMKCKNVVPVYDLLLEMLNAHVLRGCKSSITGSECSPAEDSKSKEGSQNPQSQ
Androgen receptor (Homo sapiens), sequence (P10275 whole entry, looked up): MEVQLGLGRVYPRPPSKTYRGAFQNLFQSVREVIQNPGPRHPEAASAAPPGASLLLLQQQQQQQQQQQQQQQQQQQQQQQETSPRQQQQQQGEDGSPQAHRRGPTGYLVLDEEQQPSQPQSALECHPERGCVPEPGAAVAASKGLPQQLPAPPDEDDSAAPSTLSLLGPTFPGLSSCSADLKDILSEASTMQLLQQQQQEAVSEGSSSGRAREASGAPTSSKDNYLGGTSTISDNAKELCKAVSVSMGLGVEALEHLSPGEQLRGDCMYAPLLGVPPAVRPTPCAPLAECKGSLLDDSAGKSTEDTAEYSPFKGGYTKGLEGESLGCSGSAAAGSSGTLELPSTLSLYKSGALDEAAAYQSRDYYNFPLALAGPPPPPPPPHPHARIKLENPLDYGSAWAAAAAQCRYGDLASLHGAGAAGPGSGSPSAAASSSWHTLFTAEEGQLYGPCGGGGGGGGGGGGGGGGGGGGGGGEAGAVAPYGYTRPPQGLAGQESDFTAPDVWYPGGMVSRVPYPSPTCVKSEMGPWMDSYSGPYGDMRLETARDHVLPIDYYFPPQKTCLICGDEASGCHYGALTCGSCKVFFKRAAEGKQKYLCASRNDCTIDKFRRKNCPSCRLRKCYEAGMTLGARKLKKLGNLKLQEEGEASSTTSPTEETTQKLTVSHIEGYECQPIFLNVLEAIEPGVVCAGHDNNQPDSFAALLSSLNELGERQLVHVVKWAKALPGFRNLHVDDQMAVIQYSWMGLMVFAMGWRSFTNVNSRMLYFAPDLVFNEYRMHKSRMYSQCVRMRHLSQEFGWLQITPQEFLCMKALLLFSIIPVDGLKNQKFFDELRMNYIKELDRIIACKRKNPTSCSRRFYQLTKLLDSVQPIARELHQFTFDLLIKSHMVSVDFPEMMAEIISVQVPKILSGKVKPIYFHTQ
Thyrotropin receptor (Homo sapiens), sequence (P16473 whole entry, looked up): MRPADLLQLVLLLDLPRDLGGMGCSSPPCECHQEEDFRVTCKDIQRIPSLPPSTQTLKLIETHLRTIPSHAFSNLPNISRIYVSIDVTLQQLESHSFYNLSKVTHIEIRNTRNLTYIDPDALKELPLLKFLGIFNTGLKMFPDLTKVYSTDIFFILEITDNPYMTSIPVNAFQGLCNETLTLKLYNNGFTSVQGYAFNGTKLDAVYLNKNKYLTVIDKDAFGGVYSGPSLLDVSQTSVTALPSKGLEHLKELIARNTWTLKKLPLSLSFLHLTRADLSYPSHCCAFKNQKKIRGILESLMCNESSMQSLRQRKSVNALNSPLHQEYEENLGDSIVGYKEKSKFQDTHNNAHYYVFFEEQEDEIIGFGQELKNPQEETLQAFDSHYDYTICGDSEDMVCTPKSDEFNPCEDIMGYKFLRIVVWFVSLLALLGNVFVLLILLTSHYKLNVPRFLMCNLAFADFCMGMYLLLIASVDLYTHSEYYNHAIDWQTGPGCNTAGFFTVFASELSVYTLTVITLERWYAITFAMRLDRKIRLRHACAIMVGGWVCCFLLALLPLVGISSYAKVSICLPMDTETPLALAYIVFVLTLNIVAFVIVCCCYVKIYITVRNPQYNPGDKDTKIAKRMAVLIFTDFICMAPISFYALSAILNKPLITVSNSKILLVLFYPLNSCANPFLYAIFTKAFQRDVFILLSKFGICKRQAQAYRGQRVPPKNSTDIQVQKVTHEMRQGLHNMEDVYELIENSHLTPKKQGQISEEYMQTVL
Estrogen receptor (Homo sapiens), sequence (P03372 whole entry, looked up): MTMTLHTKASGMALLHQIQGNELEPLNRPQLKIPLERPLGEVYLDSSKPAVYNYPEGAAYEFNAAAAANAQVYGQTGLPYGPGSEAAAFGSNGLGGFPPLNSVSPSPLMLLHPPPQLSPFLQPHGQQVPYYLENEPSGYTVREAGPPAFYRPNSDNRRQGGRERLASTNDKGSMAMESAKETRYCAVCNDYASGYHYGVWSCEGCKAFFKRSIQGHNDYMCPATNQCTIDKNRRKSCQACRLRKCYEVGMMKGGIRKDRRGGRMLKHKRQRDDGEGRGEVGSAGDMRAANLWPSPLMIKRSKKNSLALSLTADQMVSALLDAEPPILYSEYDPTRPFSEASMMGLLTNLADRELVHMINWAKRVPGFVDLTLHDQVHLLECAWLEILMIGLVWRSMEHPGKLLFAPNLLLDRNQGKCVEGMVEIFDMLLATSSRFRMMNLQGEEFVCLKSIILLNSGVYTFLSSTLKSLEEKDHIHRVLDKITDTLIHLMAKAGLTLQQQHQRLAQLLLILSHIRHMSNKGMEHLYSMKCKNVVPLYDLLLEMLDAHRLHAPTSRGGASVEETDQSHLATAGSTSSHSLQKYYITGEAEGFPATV

C=C(C)C(=O)OCCCCOC(=O)C(=C)C
not listed: [8] | [9] | [10]
inactive: all other assays above

CCCCCBr
not listed: [9] | [10]
inactive: all other assays above

CC1(C)CC(=O)CC(C)(C)N1[O]
not listed: [7] | [8] | [10]
inactive: all other assays above

CC(C)(C)c1ccc(CCOc2ncnc3ccccc23)cc1
not listed: [7] | [8]
inactive: all other assays above

C=CCc1ccccc1O
inactive: [1] | [2] | [3] | [4] | [5] | [7]

CCC1(CC)C(=O)NC(=O)NC1=O
inactive: [1] | [2] | [3] | [4] | [6]

CCC1(CCC(C)C)C(=O)NC(=O)NC1=O
not listed: [7] | [9] | [10]
inactive: all other assays above

O=C(NCNC(=O)NC1C(=O)NC(=O)N1CO)NC1C(=O)NC(=O)N1CO (stereo not given)
not listed: [6] | [7]
inactive: all other assays above

C[N+](C)(C)CC1CO1 (stereo not given)
not listed: [5] | [7]
inactive: all other assays above

Cc1ccc(N)c(C)c1
inactive: [1] | [2] | [3] | [4] | [5] | [6]

Cc1cnc(C2=NC(C)(C(C)C)C(=O)N2)c(C(=O)O)c1 (stereo not given)
not listed: [5] | [7]
inactive: all other assays above

CC(C)c1ccc(NC(=O)N(C)C)cc1
inactive: [1] | [2] | [3] | [4] | [5] | [10]

SCc1ccccc1
not listed: [8]
inactive: all other assays above

C1CCNCC1
not listed: [8]
inactive: all other assays above

Cc1ccccc1
not listed: [7] | [8]
inactive: all other assays above

CCCCC1C(=O)NC(=O)N(C2CCCCC2)C1=O (stereo not given)
not listed: [8] | [9] | [10]
inactive: all other assays above

CN[C@@H](C)[C@H](O)c1ccccc1
not listed: [7] | [8]
inactive: all other assays above

O=S(=O)(Cl)Cl
not listed: [8]
inactive: all other assays above

CCOC(=O)C1OC1(C)c1ccccc1 (stereo not given)
not listed: [7] | [8]
inactive: all other assays above

CC(C)(C)NCC(O)c1ccccc1Cl (stereo not given)
not listed: [7] | [8]
inactive: all other assays above

O=C(Cc1ccccc1)OCCc1ccccc1
not listed: [7] | [8]
inactive: all other assays above

COc1ccc2c(c1OC)C(=O)O[C@H]2[C@@H]1c2cc3c(cc2CCN1C)OCO3
not listed: [7]
inactive: all other assays above

CCCCCCCCCCCCN(C)C
not listed: [8]
inactive: all other assays above

NC(=S)c1c(Cl)cccc1Cl
not listed: [8] | [9]
inactive: all other assays above

C[CH2][Hg][S]c1ccccc1C(=O)O
inactive: [2] | [8]
active: [1] 0.686 µM | [3] 3.35 µM | [4] 10.9 µM and 13.3 µM | [5] 2.17 µM and 5.31 µM | [6] 2.43 µM and 5.31 µM | [10] 13.7 µM and 29.8 µM

O=C([O-])c1ccccn1.O=C([O-])c1ccccn1.O=C([O-])c1ccccn1.[Cr+3]
inactive: [1] | [2] | [3] | [4] | [5] | [6]

CC(C)CCON=O
not listed: [7] | [8]
inactive: all other assays above

C[N+](C)(C)CCOC(=O)C(O)(c1ccccc1)c1ccccc1
inactive: [1] | [2] | [3] | [4] | [5] | [6]

COC(=O)C1(O)c2ccccc2-c2ccccc21
not listed: [5]
inactive: all other assays above

C=CC(=O)NC(C)(C)CC(C)=O
not listed: [8] | [9] | [10]
inactive: all other assays above

C[C@H]1O[C@H](OC2[C@@H](O)[C@@H](O)C(O)[C@H](O)[C@H]2O)[C@@H](N)C[C@@H]1N=C(N)C(=O)O (stereo not given in full)
not listed: [8]
inactive: all other assays above

CN(C1CCCCC1)C1CCCCC1
not listed: [7]
inactive: all other assays above

C=CCOC(=O)C(C)(C)OC(=O)c1cc(-n2c(=O)cc(C(F)(F)F)n(C)c2=O)ccc1Cl
inactive: [1] | [2] | [3]

Cc1nc(N(C)C)nc(OC(=O)N(C)C)c1C
not listed: [5] | [8]
inactive: all other assays above

O=C(O)COc1cc(Cl)c(Cl)cc1Cl
not listed: [7]
inactive: all other assays above

CC(O)CN1CCN(CC(=O)[O-])CCN(CC(=O)[O-])CCN(CC(=O)[O-])CC1.[Gd+3] (stereo not given)
not listed: [6] | [8]
inactive: all other assays above

O=C(O)c1cc(Cl)ccc1Cl
inactive: [1] | [2] | [3] | [4] | [6]

Clc1ccc2ccccc2c1
not listed: [6]
inactive: all other assays above

CCCCCCCCn1sccc1=O
inactive: [2] | [9]
active: [1] 1.37 µM and 1.02 µM | [3] 27.4 µM and 32.1 µM | [4] 61.3 µM and 57.1 µM | [5] 30.7 µM and 28.6 µM | [6] 27.4 µM and 28.6 µM | [10] 61.3 µM and 71.9 µM

CCCCOC(=O)CCC(=O)OCCCC
not listed: [5] | [7] | [8]
inactive: all other assays above

CCCCNC(=O)OCC#CI
inactive: [2] | [3] | [6] | [7] | [10]
active: [1] 2.16 µM and 7.7 µM | [4] 60.8 µM and 68.6 µM

COCc1cnc(C2=NC(C)(C(C)C)C(=O)N2)c(C(=O)O)c1 (stereo not given)
inactive: [1] | [2] | [3] | [8] | [6] | [10]

CCCCCCCCP(=O)(O)O
not listed: [4] | [7] | [8]
inactive: all other assays above

CCCN(CCC)C(=O)Cc1c(-c2ccc(Cl)cc2)nc2ccc(Cl)cn12
inactive: [1] | [2] | [3] | [4] | [9] | [10]

CC(C)(C)N(NC(=O)c1ccc(Cl)cc1)C(=O)c1ccccc1
inactive: [1] | [2] | [4] | [8] | [7]

CCOP(=O)(O)C(N)=O
not listed: [4] | [8]
inactive: all other assays above

CCSCc1ccccc1OC(=O)NC
not listed: [3] | [7] | [8]
inactive: all other assays above

C[C@@H]1C[C@@H]([C@H](O)CC2CC(=O)NC(=O)C2)C(=O)[C@@H](C)C1
active: [1] 12.1 nM and 48.6 nM and 150 nM
inactive: [2] | [4] | [6] | [9] | [10]

CCCSP(=S)(OCC)Oc1ccc(SC)cc1 (stereo not given)
active: [1] 61.1 µM
not listed: [5] | [8]
inactive: all other assays above

FC(F)OC(F)(F)C(F)Cl (stereo not given)
inactive: [1] | [2] | [3] | [8] | [9] | [10]

CCC(=O)O[C@@H]1C=C2CCC3C(CCC4(C)C3CC[C@@H]4OC(=O)CC)C2CC1 (stereo not given in full)
active: [2] 0.298 µM | [8] 0.188 µM | [7] 0.531 µM
inactive: [1] | [4] | [6] | [9]

Cc1nnc(-c2ccccc2)c(=O)n1N
not listed: [4] | [8] | [9]
inactive: all other assays above

O=C(O)CCCOc1ccc(Cl)cc1Cl
inactive: [3] | [4] | [5] | [6]
inactive and 44 µM (active): [1]
inactive and 55.4 µM (active): [8]

CN1C[C@H](C(=O)N[C@]2(C)O[C@@]3(O)[C@@H]4CCCN4C(=O)[C@H](Cc4ccccc4)N3C2=O)C=C2c3cccc4[nH]cc(c34)C[C@H]21
active: [1] 3.87 µM | [3] 27.4 µM | [6] 54.7 µM
inactive: [2] | [9] | [10]
